ssDAF-12 act: S. stercoralis DAF-12 nuclear receptor activators, primary screen, cell-based, luminescence, HEK293, GRIP1 co-expression, lit1-tk-luc | 1% of 370,000 active | HEK293 ssDAF-12/GRIP1 lit1-tk-luc reporter; % of 3 µM dafachronic acid response | activation, % at 6.8 µM | Nuclear hormone receptor DAF-12 (Strongyloides stercoralis);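 active = activation above the mean over all tested compounds plus 3 SD, cut at about 0.9% in these data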
hgDAF-12 ag: H. glycines DAF-12 receptor agonists, primary screen, cell-based, luminescence, HEK293, GAL4 fusion, UAS-luciferase. Nuclear hormone receptor DAF-12 (Heterodera glycines), GAL4 fusion. HEK293 GAL4-hgDAF12 UAS-luciferase reporter, agonist luminescence; normalized to butyrate control. activation, % at 6.8 µM. 1.8% of 370,000 active. AID 687014, 2013;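 active = activation above a cutoff set at the mean of all screened compounds plus 3 SD, cut at about 10% in these data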
DAX1 inh-1: DAX1 (NR0B1) inhibitors on StAR promoter, primary screen, cell-based, luminescence, SF-1 (NR5A1), full-length DAX-1; inhibition, % at 6.8 µM; HEK293T StAR-luciferase reporter, SF-1/DAX-1 repression relief; AID 652010, 2013; 1.1% of 370,000 active;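 active = inhibition above the mean over all tested compounds plus 3 SD, cut at about 3.6% in these data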;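 also: higher inhibition means more luminescence from relief of DAX-1 repression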
SMARCA2 activ: SMARCA2 (BRM) function activators, primary screen, cell-based, luminescence, high throughput; MG213 cells, MMTV-luciferase reporter, dexamethasone, overnight; activation, % at 9.1 µM; AID 652017, 2013; 1% of 370,000 active; in the data active = activation above about 7.8%
DAX1 inh-2: DAX1 (NR0B1) inhibitors, primary screen, cell-based, HEK293, Gal4-DAX1, luciferase luminescence; HEK293 Gal4-DAX1 luciferase reporter; inhibition, % at 6.75 µM; 0.99% of 340,000 active; AID 504766, 2011;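 active = inhibition above the mean over all tested compounds plus 3 SD, cut at about 4.2% in these data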;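 also: inhibition shows as a rise in luminescence from relieved DAX1 repression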
hcDAF-12 act: H. contortus DAF-12 nuclear receptor activators, primary screen, cell-based, luminescence, HEK293, lit1-tk-luc reporter. HEK293 hcDAF-12 lit1-tk-luc reporter; 0% DMSO, 100% Δ7-dafachronic acid. activation, % at 6.8 µM. 1.4% of 370,000 active;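 active = activation above the mean of all tested compounds plus 3 SD, cut at about 5.5% in these data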
SMARCA2 act conf: SMARCA2 (BRM) function activators, confirmation, cell-based, luminescence, triplicate. shares compounds with SMARCA2 activ. MG213 cells, MMTV-luciferase with dexamethasone, overnight; MG213 cells expressing E1A, Rb sequestered; DMSO wells 0%, reference activator 100%. activation, % at 9.1 µM. 30% of 3,500 active. AID 652260, 2013;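 active = activation above its plate's cutoff, the mean activation of tested wells plus 3 SD, cut at about 7.9% in these data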
VP16 Luc act: GAL4-VP16 luciferase reporter activation, counter-screen for SMARCA2 (BRM) activator project, cell-based, pG5luc, luminescence, high throughput; HEK293 GAL4-VP16 pG5luc reporter; scaled: DMSO wells 0%, SAHA wells 100%; shares compounds with SMARCA2 activ; activation, % at 9.1 µM; AID 686939, 2013; 41% of 3,500 active;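 active = activation above the solvent-only control well mean plus 3 SD, averaged across control plates, cut at about 5.2% in these data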
LXR ag: LXR agonists, Gal4 luciferase reporter, confirmation, counter-screen for hcDAF-12 agonist project, cell-based, luminescence, HEK293, H. contortus campaign; shares compounds with hcDAF-12 act; AID 743027, 2013; activation, % at 6.8 µM; HEK293 Gal4-LXR tk-luc reporter, 24 h; normalized: DMSO 0%, positive control 100%; 3,400 tested, under 10 active;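 active = mean percent activation of the reporter above a cutoff set as the average over tested compounds plus their standard deviation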
Target sequence (P55055 whole entry, looked up, the tested form may be a part): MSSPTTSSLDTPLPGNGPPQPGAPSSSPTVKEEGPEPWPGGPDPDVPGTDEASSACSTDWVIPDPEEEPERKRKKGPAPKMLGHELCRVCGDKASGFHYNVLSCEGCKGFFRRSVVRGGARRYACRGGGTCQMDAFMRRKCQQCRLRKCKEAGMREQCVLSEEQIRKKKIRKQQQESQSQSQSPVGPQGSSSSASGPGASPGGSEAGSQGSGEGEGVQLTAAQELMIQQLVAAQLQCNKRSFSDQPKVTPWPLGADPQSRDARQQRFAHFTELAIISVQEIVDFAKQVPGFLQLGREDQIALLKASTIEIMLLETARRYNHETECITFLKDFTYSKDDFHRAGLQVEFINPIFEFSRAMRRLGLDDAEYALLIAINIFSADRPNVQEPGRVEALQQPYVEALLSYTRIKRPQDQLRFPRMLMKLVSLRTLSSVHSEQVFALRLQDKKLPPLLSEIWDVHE
hcDAF12 conf: H. contortus DAF-12 receptor agonists, confirmation, cell-based, luminescence, HEK293, lit1-tk-luc, triplicate | activation, % at 6.8 µM | HEK293 hcDAF-12 lit1-tk-luc reporter; % of Δ7-dafachronic acid response | shares compounds with hcDAF-12 act | 61% of 3,400 active;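 active = mean activation across triplicate tests above the threshold derived from the earlier primary screen, cut at about 5.5% in these data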
hgDAF12 conf: H. glycines DAF-12 receptor agonists, confirmation, cell-based, luminescence, HEK293, GAL4-LBD fusion; shares compounds with hgDAF-12 ag; HEK293 GAL4-hgDAF12 luciferase reporter, agonist mode; percent of butyrate response; AID 743050, 2013; activation, % at 6.8 µM; 80% of 3,300 active;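 active = mean activation over triplicate wells above the hit cutoff derived from the earlier primary screen, cut at about 11% in these data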
LXR ag 2: LXR agonists, Gal4 luciferase reporter, confirmation, counter-screen for hgDAF-12 agonist project, cell-based, luminescence, HEK293, H. glycines campaign | shares compounds with hgDAF-12 ag | 24 h | activation, % at 6.8 µM | 3,300 tested, under 10 active;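 active = mean activation of the triplicate above a set limit carried over from the primary screen, none filed active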
Of the large screens only hits and unclear results are named; the others gave an inactive call (follow-up assays come after a bar, where shown). Only some compounds are listed: those with a hit (about 4.8% of all), similar ones and a draw of the others.

C/C(CC(=O)Nc1cc(C)cc(C)c1)=N\NC(=O)c1ccccn1	hgDAF-12 ag 11, SMARCA2 activ 9.8, hcDAF-12 act 7.4 | SMARCA2 act conf inactive | VP16 Luc act inactive | LXR ag inactive | hcDAF12 conf inactive
CN(C)C(=O)c1ccc(NC(=O)c2cccc(S(=O)(=O)N3CCCc4ccccc43)c2)cc1	none
CCn1c(=O)c(C(=O)NNC(=O)c2ccccc2)c(O)c2ccccc21	none
C(=N\Nc1ccccc1)/c1nc2ccccc2s1	ssDAF-12 act 3.8, hgDAF-12 ag 24, SMARCA2 activ 10, DAX1 inh-2 4.8, hcDAF-12 act 18 | SMARCA2 act conf inactive | VP16 Luc act 9.0 | LXR ag inactive | hcDAF12 conf 23
Cc1ccc(-c2nc3ccccc3nc2-c2ccccc2)cc1	none
Cc1ccc(-c2nc(NCCN(C)C)c3ccccc3n2)cc1	SMARCA2 activ 12.7, hcDAF-12 act 13.9 | SMARCA2 act conf 15.0 | VP16 Luc act inactive | LXR ag inactive | hcDAF12 conf 8.7
CCNC(=O)C1=C(O)c2sccc2N(C)S1(=O)=O	none
COC(=O)Nc1nn(-c2ccc(Cl)cc2)c(=O)c(C#N)c1C	none
CC(=O)N/C(=N\c1nc(C)cc(C)n1)Nc1ccccc1Cl	SMARCA2 activ 8.3 | SMARCA2 act conf inactive | VP16 Luc act inactive
COc1cccc2c1CCc1c-2nc2ccccc2c1C(=O)O	hgDAF-12 ag 12, SMARCA2 activ 11, hcDAF-12 act 8.4 | SMARCA2 act conf 8.2 | VP16 Luc act 5.9 | LXR ag inactive | hcDAF12 conf 7.8

Screens (PubChem)
